Most compounds without a hit are left out; they make up all but 0.95% or so of the library.
Tb PYK inh – blocks Trypanosoma brucei pyruvate kinase; Q57TT1; TbPYK enzyme, Kinase-Glo Plus ATP luminescence, 45 min; Potency, µM (titrated, usually from 76.8 µM), for inactives: at the highest dose activity, negative = inhibition, actives largely listed as inhibitors; 410,000 tested, 0.12% active; AID 624173; further: nearly all actives have a fitted effect of over 50% in size
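Assay buffer: 50 mM TEA pH 7.2, 100 mM KCl, 10 mM MgCl2, 0.05% BSA, 0.01% Tween-20. Pyruvate kinase from T. brucei plus substrate met compound, then ADP (130 uM final). Luminescence was read post 45 min RT.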
LmPK inh – inhibitors of Leishmania mexicana pyruvate kinase; purified LmPK, Kinase-Glo ATP luminescence, 1 h; Potency, µM (doses to about 57.5 µM), for the others: at the highest dose activity change, negative = inhibition, actives largely listed as inhibitors; 290,000 tested, 0.37% active
Target sequence (Q27686 whole entry, looked up): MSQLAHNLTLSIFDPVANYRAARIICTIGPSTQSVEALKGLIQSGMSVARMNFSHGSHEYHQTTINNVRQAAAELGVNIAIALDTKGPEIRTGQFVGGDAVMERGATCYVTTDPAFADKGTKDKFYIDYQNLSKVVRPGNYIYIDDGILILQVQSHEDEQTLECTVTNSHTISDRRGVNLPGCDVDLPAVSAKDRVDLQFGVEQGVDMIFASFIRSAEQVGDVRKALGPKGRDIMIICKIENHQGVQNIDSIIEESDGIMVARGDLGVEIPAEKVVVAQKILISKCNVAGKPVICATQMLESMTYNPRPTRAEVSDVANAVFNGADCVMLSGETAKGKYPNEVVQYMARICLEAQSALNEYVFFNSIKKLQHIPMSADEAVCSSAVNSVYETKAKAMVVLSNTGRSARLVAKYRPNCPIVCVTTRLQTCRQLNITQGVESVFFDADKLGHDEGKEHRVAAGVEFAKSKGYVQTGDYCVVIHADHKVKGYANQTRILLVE
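Pyruvate kinase activity monitored as ATP production (luciferase luminescence). Conditions: 0.1 nM enzyme, 0.5 mM PEP, 0.1 mM ADP, 1 h, RT; normalized against uninhibited and no-enzyme wells.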
Giardia FBPA inh-1 – blocks Giardia fructose-bisphosphate aldolase activity. purified Giardia FBPA. 290,000 tested, 0.71% active. Potency, µM (series often up to 59.6 µM), inactives show at the top dose activity, negative = inhibition, actives largely listed as inhibitors. AID 2451; further: nearly all actives have a fitted effect of over 55% in size
Target sequence (A8B2U2 whole entry, looked up): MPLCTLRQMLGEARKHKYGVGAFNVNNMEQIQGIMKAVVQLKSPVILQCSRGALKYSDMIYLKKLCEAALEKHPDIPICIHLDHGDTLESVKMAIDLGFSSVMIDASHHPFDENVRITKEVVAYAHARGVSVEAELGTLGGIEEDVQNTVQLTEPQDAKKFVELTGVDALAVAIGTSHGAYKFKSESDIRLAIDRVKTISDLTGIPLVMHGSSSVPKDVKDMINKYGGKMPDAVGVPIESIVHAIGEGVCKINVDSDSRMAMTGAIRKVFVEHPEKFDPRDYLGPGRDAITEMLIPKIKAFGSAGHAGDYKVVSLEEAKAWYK
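40 nM FBPA preincubated 10 min at RT with compound (up to 57.5 uM final), then substrate plus GAPDH/TPI/NAD/arsenate coupling and diaphorase/resazurin added. Fluorescence read after 20 min at RT, 525/598 nm.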
RE007 growth inh – less growth of the S. pombe RE007 Vpr strain. 360,000 tested, 0.21% active. AID 651644. Potency, µM (titrated, usually from 92.2 µM), for the others: at the top dose activity change, negative = less growth, hits mostly inhibitors. S. pombe RE007 Vpr strain, BacTiter-Glo ATP luminescence, 24 h; active means well fitted falling curve with a large enough effect; inconclusive means small, poorly fitted or top-dose-only effect; inactive means no such curve, though single readings can be large or run the other way; further: nearly all actives have a fitted effect of over 50% in size
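Fission yeast RE007 carrying one integrated HIV-1 vpr copy, seeded at OD 0.01 in PMG+AL medium with 23 nL pinned compound. Grown 24 h at 30 degrees; viability read by BacTiter-Glo luminescence after 5 min.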
Giardia growth – blocks growth of Giardia lamblia trophozoites; Potency, µM (doses to about 57.5 µM), for inactives: at the top dose activity change, negative = inhibition, most hits filed as inhibitors; 1,500 tested, 5% active; AID 2785; Giardia lamblia trophozoite growth inhibition; shares compounds with Giardia FBPA inh-1;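 further: trophozoites exposed to compound for 48 h at 37 °C; nearly all actives have a fitted effect of over 70% in size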
Mammal cell tox – counter-screen for Giardia aldolase inhibitors: mammalian cell toxicity; shares compounds with Giardia FBPA inh-1; mammalian cell viability counter-screen, qHTS; Potency, µM (titrated, usually from 57.5 µM), without a hit: at the top dose viability change, negative = toxicity, actives largely listed as inhibitors; 1,500 tested, 4% active; AID 2786;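 further: Chinese hamster ovary cells used as mammalian cytotoxicity surrogate; viability measured as cellular ATP by luminescence; compound exposure lasted 48 h before reading; nearly all actives have a fitted effect of over 60% in size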
Giardia FBPA inh-2 – confirmation of Giardia fructose-bisphosphate aldolase inhibitors; shares compounds with Giardia FBPA inh-1; purified Giardia aldolase enzyme activity, qHTS; Potency, µM (top dose mostly 57.5 µM), for inactives: at the highest dose activity change, negative = inhibition, usual class: inhibitors; 1,500 tested, 5% active; AID 2787; further: nearly all actives have a fitted effect of over 45% in size
Rabbit aldolase – selectivity test for Giardia aldolase inhibitors: rabbit aldolase; 1,500 tested, 4% active; Rabbit muscle FBPA enzyme inhibition, selectivity counter-screen; shares compounds with Giardia FBPA inh-1; Potency, µM (top dose mostly 57.5 µM), for inactives: at the top dose activity, negative = inhibition, hits mostly inhibitors; AID 2794; further: nearly all actives have a fitted effect of over 60% in size
GAPDH counter – counter-screen for Giardia aldolase inhibitors: GAPDH coupling enzyme; shares compounds with Giardia FBPA inh-1; GAPDH coupling enzyme counterscreen, biochemical, qHTS; Potency, µM (series often up to 57.5 µM), without a hit: at the top dose activity change, negative = inhibition, actives largely listed as inhibitors; 1,500 tested, 6% active; further: nearly all actives have a fitted effect of over 55% in size
Active calls of the source: *; ? = inconclusive; . = not tested or not shown; ! = a repeat was not active; [ ] = another dose, or the depositor's remark. Unless noted, the call rests on the fitted dose curve; in most records, active means well fitted curve in the direction sought with a large enough effect; inconclusive means small, poorly fitted or top-dose-only effect, or another doubt; inactive means no such curve, though single readings can be large; an effect the other way counts as inactive or inconclusive. On the % scale 0 is the no-effect control and ±100 the full control effect; potency means the concentration at half of the fitted maximal effect.

SMILES | Tb PYK inh | LmPK inh | Giardia FBPA inh-1 | RE007 growth inh | Giardia growth | Mammal cell tox | Giardia FBPA inh-2 | Rabbit aldolase | GAPDH counter
NC(=O)CN(C/C=C/c1ccccc1)C/C=C/c1ccccc1 | 16% | 2% | 28µM* | -9% | -11% | 3% | -1% | 2% | 6%
O=C(Nc1ccc(N2CCOCC2)c(Cl)c1)c1ccc2c(c1)OCCO2 | 3% | -22% | 8% | 6% | . | . | . | . | .
O=C1/C(=C\c2ccco2)CCC/C1=C\c1ccco1 | -16% | 4% | 16µM* | 8% | 14% | ? | -4% | 5% | -3%
Cn1nc(-c2ccccn2)nc2c(=O)n(C)c(=O)nc1-2 | 0% | 0% | ? | -7% | . | . | . | . | .
O=c1[nH]c(CSc2cccc[n+]2[O-])nc2ccccc12 | -25% | 0% | 14µM* | -15% | 0%[10.4 µM] | -9% | -2% | -4% | 1%
Cc1ccc(C(=O)NC(=S)NNC(=O)c2ccccc2O)cc1 | -8% | 3% | ? | -6% | . | . | . | . | .
O=C(CCN1CCc2ccccc21)c1ccc2c(c1)OCCO2 | -8% | -21% | -16% | ? | . | . | . | . | .
COc1ccc2nc(NC(=S)NC(=O)c3ccco3)sc2c1 | 1% | -3% | ? | 6% | . | . | . | . | .
CC(=O)Nc1ccc2c(c1)[nH]c(=O)c1ccccc12 | -7% | . | . | 12% | . | . | . | . | .
CCOc1ccc(CN(C)CC(=O)Nc2cccc(S(=O)(=O)N(C)c3ccccc3)c2)cc1 | 4% | -17% | 20µM* | 2% | ? | 6% | 4% | 17% | -1%
O=C(Cn1c(-c2cccs2)cc2cc(Cl)ccc21)N1CCCCC1 | -4% | . | . | . | . | . | . | . | .
O=[N+]([O-])c1ccccc1/C=C/CN1CCN(Cc2ccc3c(c2)OCO3)CC1 | 5% | -4% | 11µM* | -12% | -8%[10.4 µM] | 7% | -7% | 0% | 9%
Cc1nnc(SCC2=C(C(=O)O)N3C(=O)C(NC(=O)c4cc(F)c(F)cc4Cl)C3SC2)s1 (stereo not given) | 8% | 1% | 20µM* | -3% | ? | -3% | 2% | 11% | 9%
CCCCC(=O)NC(=S)Nc1nnn(CCC)n1 | -6% | -3% | 1.8µM* | -14% | -6%[38.3 µM] | 40µM* | -15% | 8% | ?
CN(Cc1ccccc1)C(=S)NC(=O)c1cccs1 | ? | 0% | 13µM* | ? | ? | -20% | 2% | 8% | 13%
Cc1cccc(NC(=O)CN2C(=O)COc3ccc(S(=O)(=O)N4CCC(C)CC4)cc32)c1C | -3% | . | . | . | . | . | . | . | .
CCc1ccc(N2C(=O)N(CC(=O)C(C)(C)C)c3ccccc3S2(=O)=O)cc1 | -4% | . | . | . | . | . | . | . | .
COc1ccc2nc(-c3ccc(N(C)C)cc3)sc2c1 | . | . | -2% | . | . | . | . | . | .
OCC(CO)(CO)N=Cc1c(O)ccc2ccccc12 | 1% | 4% | ? | ? | . | . | . | . | .
Cn1c(=O)c(-c2ccc(Cl)cc2)nc2cncnc21 | . | . | 8% | . | . | . | . | . | .
CCOc1ccc(NC(=O)c2c(NC(=O)c3cccs3)sc3c2CCC(C(C)(C)C)C3)cc1 (stereo not given) | -6% | . | . | . | . | . | . | . | .
CCOc1cc(/C=C2\SC(=O)N=C2N)ccc1O | -11% | -5% | 4% | . | . | . | . | . | .
Cn1c(-c2ccccc2)cnc1NCc1cccc([N+](=O)[O-])c1 | -13% | 0% | ? | -11% | . | . | . | . | .
Cc1cc(C)nc(NN2C(=O)C=CC2=O)n1 | -17% | -4% | 5µM* | -11% | ? | -6% | 1% | -1% | -1%
CNc1cccccc1=S | -18% | -5% | 10µM* | -29% | -13% | 5% | ? | ? | 32µM*
SMILES | Tb PYK inh | LmPK inh | Giardia FBPA inh-1 | RE007 growth inh | Giardia growth | Mammal cell tox | Giardia FBPA inh-2 | Rabbit aldolase | GAPDH counter
COc1ccc(CN2CCN(Cc3ccccc3C(F)(F)F)CC2)c(OC)c1 | -6% | -1% | 13µM* | -13% | ? | 12% | -2% | 8% | -4%
Fc1ccc(-n2c(-c3ccc4ccccc4n3)n[nH]c2=S)cc1Cl | -27% | 8% | -6% | 16% | . | . | . | . | .
COc1ccccc1-n1c(CNC(=O)c2cccs2)n[nH]c1=S | ? | ? | ? | 5% | . | . | . | . | .
Cc1ccc([N+](=O)[O-])cc1NC(=S)NC(=O)c1c(Cl)cnn1C | 5% | 1% | 7.9µM* | -4% | 12%[38.3 µM] | 0% | -2% | 6% | -18%
NCCCC[C@H](NC(=O)[C@@H]1CCCN1C(=O)[C@@H]1CSSC[C@H](NC(=O)CNC(=O)CNC(=O)CN)C(=O)N[C@@H](Cc2ccc(O)cc2)C(=O)N[C@@H](Cc2ccccc2)C(=O)N[C@@H](CCC(N)=O)C(=O)N[C@@H](CC(N)=O)C(=O)N1)C(=O)NCC(N)=O | -6% | . | . | . | . | . | . | . | .
COc1ccccc1-n1c(Cc2cccs2)n[nH]c1=S | ? | -20% | -8% | -7% | . | . | . | . | .
O=S1(=O)N=C(N/N=C/c2cccs2)c2ccccc21 | -4% | -2% | 2µM* | 11% | -3%[38.3 µM] | -5% | 1% | 12% | 4%
Nc1nc(=S)c2[nH]cnc2[nH]1 | 14µM*! | . | 3.2µM* | -6%[18.4 µM] | 2%[38.3 µM] | 7.1µM* | -12% | -12% | -5%
CCc1c(O)nc(SC2CC(=O)N(c3ccc(F)c(Cl)c3)C2=O)[nH]c1=O (stereo not given) | -5% | 0% | 3.2µM* | -3% | 11%[38.3 µM] | -7% | ? | 15% | 5%
Cc1nc2sccn2c(=O)c1S(=O)(=O)Nc1cc(Cl)ccc1O | -4% | . | . | . | . | . | . | . | .
COc1ccc(CNc2ncc(-c3cccc([N+](=O)[O-])c3)n2C)c(OC)c1OC | 3% | 0% | 25µM* | -19% | ? | -12% | -4% | -4% | 4%
CCOc1cc(/C=N/Nc2ncnc(Cl)c2N)ccc1O | -16% | -12% | ? | . | . | . | . | . | .
O=C(CN1C(=O)C2(SCC(=O)N2c2ccccc2)c2ccccc21)NCc1ccccc1 (stereo not given) | 3% | . | . | . | . | . | . | . | .
COc1ccc(OC)c(NC(=O)c2c(NCc3ccc(N(C)C)cc3)sc3c2CCCC3)c1 | -16% | . | . | . | . | . | . | . | .
O=C(/C=C/c1ccc(/C=C/C(=O)Nc2ccc(C3=NCCN3)cc2)cc1)Nc1ccc(C2=NCCN2)cc1 | . | . | -5% | . | . | . | . | . | .
Cc1ccc(/C=N/n2c(-c3cccnc3)n[nH]c2=S)o1 | ? | 13% | -26% | 8% | . | . | . | . | .
Cc1c(Cl)ccc2sc(NC(=O)c3ccc(S(=O)(=O)N4CCCc5ccccc54)cc3)nc12 | 3% | . | . | . | . | . | . | . | .
COC(=O)CC1=COC2OCC3=CC[C@@H]1C32 (stereo not given in full) | . | . | 4%[12.9 µM] | . | . | . | . | . | .

Screens (PubChem BioAssay)
